A short description of assay [1]: Nuclear factor erythroid 2-related factor 2/antioxidant responsive element (Nrf2/ARE) small molecule agonists: qHTS cell viability counter screen in human keratinocytes (AID 1919968; active = well fitted curve in the direction sought with a large enough effect in the repeat runs; an effect the other way counts as inactive or inconclusive; also: nearly all actives have a fitted effect of over 55% in size; also: potency is read from the fitted curve at half-maximal effect). The essentials:
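Stably transfected HaCaT (KeratinoSens), 1,500/well. Test agents in DMSO were applied for 23 h, 37 C/5% CO2. CellTiter-Fluor was incubated 1 h before the fluorescence read.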
(qHTS replaces the single test concentration by a dilution series.)

Assay [2] is described as follows: Nuclear factor erythroid 2-related factor 2/antioxidant responsive element (Nrf2/ARE) small molecule agonists: luciferase reporter gene qHTS assay in human keratinocytes (AID 1919969; also: nearly all actives have a fitted effect of over 35% in size). (In a reporter assay the amount or activity of a reporter protein is the signal.)
Assay [3] concerns the target Gonadotropin-releasing hormone receptor (Homo sapiens) (UniProt P30968). Briefly: Human gonadotropin-releasing hormone receptor (GnRHR) small molecule agonists, calcium flux assay in GnRHR-HEK293 cells (AID 1920063). Also: nearly all actives have a fitted effect of over 35% in size. The essentials: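 Stable human GnRHR HEK293 line. 18 h plating, then calcium dye for 1 h at 37 C. Agonist-mode compound addition from DMSO stocks; fluorescence monitored 3 min.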
Background: A change in cytosolic calcium serves as a functional read-out for many receptors and channels.

The target of assay [4] is KiSS-1 receptor (Homo sapiens) (UniProt Q969F8). As to the kind of experiment: Human kisspeptin (KISS1R) small molecule agonists, calcium flux assay in KISS1R-HEK293 cells (AID 1920064; active = well fitted curve in the direction sought with a large enough effect in the repeat runs; an effect the other way counts as inactive or inconclusive). The procedure, abridged: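 After overnight (18 h) culture at 37 C/5% CO2, human KISS1R-HEK293 cells received calcium dye for 1 h, then test compound; emission at 540 nm (excitation 480 nm) was tracked for 3 min.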

Assay [5] in a line: G protein-coupled receptor (GPCR) small molecule agonists, calcium flux assay: HEK293 wild type cell line counter screen (AID 1920065). The essentials: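 Following 18 h incubation at 37 C/5% CO2, plates got calcium dye for 1 h; compounds, ATP or DMSO were then pinned in and fluorescence followed kinetically (480/540 nm).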
Assay [6] can be described thus: p53 small molecule agonists, cell-based qHTS assay with human liver microsomes (AID 1963577).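 Also: p53 response element beta-lactamase reporter cells with liver microsomes plus NADPH.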 The procedure, abridged: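 With metabolic activation: human liver microsomes (0.5 mg/mL final) plus NADPH (0.5 mg/mL final) added alongside compounds to p53RE-bla cells; 16 h 37 C exposure; beta-lactamase read by LiveBLAzer fluorescence.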
Assay [7] in a line: p53 small molecule agonists, cell-based qHTS assay with human liver microsomes: qHTS cell viability counter screen (AID 1963579). Also: nearly all actives have a fitted effect of over 45% in size. Also: potency is read from the fitted curve at half-maximal effect. The procedure, abridged: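 Metabolic activation used human liver microsomes and NADPH, both 0.5 mg/mL final, over 16 hours at 37 C on p53RE-bla cells (4,000/well). Cytotoxicity measured by CellTiter-Glo luminescence, 30 min at room temperature.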
Assay [8] is described as follows: p53 small molecule agonists, cell-based qHTS assay with rat liver microsomes: qHTS cell viability counter screen (AID 1963580). Also: nearly all actives have a fitted effect of over 45% in size. The procedure, abridged: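 After the beta-lactamase ratio was read, CellTiter-Glo was added to the same wells and luminescence measured at 30 min; cells had been treated 16 h at 37 C with compounds, rat liver microsomes and NADPH (0.5 mg/mL final each).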

Assay [9] is described as follows: p53 small molecule agonists, cell-based qHTS assay (AID 1963582; active = well fitted activation curve with a large enough effect in the signal ratio in the repeat runs, not every such curve was filed as active; the % refers to the signal ratio). The procedure, abridged:
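Measured: fluorescence from cleaved LiveBLAzer substrate. System: p53RE-bla cells, 16 h compound treatment at 37 C, 2 h substrate step at room temperature.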

Assay [10] addresses 5-hydroxytryptamine receptor 2A (Homo sapiens) (UniProt P28223). Briefly: 5-hydroxytryptamine receptor 2A (HTR2A) small molecule antagonists, cell-based qHTS assay (AID 1963586). Also: nearly all actives have a fitted effect of over 45% in size. Also: potency is read from the fitted curve at half-maximal effect. The procedure, abridged: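 CHO cells stably expressing human HTR2A were plated for 18 h at 37 C, then loaded with calcium dye for 1 h. Compounds were preincubated 5 min at room temperature before DOI (4 nM solution) was added. Kinetic fluorescence was read for 3 min.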

The target is the same in assay [11]. As to the kind of experiment: 5-hydroxytryptamine receptor 2A (HTR2A) small molecule agonists, cell-based qHTS assay (AID 1963587). Also: nearly all actives have a fitted effect of over 30% in size. The procedure, abridged: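 CHO cells stably expressing human HTR2A, plated 18 h, loaded with calcium dye 1 h at 37 C. Agonist mode: compounds added and intracellular calcium fluorescence recorded kinetically for 2 min at 1 sec intervals.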

In assay [12] the target is Muscarinic acetylcholine receptor M1 (Homo sapiens) (UniProt P11229). As to the kind of experiment: Cholinergic receptor muscarinic 1 (CHRM1) small molecule antagonists, cell-based qHTS assay (AID 1963588). Also: nearly all actives have a fitted effect of over 40% in size. The essentials: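 Compounds were tested at 15 concentrations in three independent runs. Dye-loaded CHRM1-CHO cells were exposed 5 min at room temperature before stimulation by acetylcholine added at 50nM. Intracellular calcium was read kinetically on FDSS for 3 min.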

The target is the same in assay [13]. As to the kind of experiment: Cholinergic receptor muscarinic 1 (CHRM1) small molecule agonists, cell-based qHTS assay (AID 1963589). Also: nearly all actives have a fitted effect of over 35% in size. The procedure, abridged:
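Kinetic fluorescence (1 s intervals) of calcium-sensitive dye in human M1 CHO cells after compound addition; cells pre-incubated 18 h at 37 C/5% CO2 and dye-loaded 1 h.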

Assay [14] can be described thus: cAMP Responsive Elements (CRE) small molecule agonists, cell-based qHTS assay (AID 1963590). The procedure, abridged: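 Test agents in DMSO were incubated 3 h at 37 C/5% CO2 with CRE-bla HEK 293T cells seeded 18 h earlier; LiveBLAzer B/G FRET substrate was added and read after 2 h at room temperature.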
Assay [15] in a line: cAMP Responsive Elements (CRE) small molecule antagonists, cell-based qHTS assay (AID 1963591; active = well fitted inhibition curve with a large enough effect in the signal ratio in the repeat runs, not every such curve was filed as active; the % refers to the signal ratio). The essentials:
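Reporter line CRE-bla HEK 293T in dialyzed-FBS DMEM; cells preincubated 18 h, treated 3 h with compound plus NKH477 (0.25 uM final); LiveBLAzer FRET, 2 h RT.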

The target of assay [16] is Beta-2 adrenergic receptor (Homo sapiens) (UniProt P07550). Briefly: Adrenergic beta2 receptor (ADRB2) small molecule antagonists, cell-based qHTS assay (AID 1963592). Also: series mostly up to about 92 µM; nearly all actives have a fitted effect of over 50% in size. The procedure, abridged: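 Assay format: CHO-ADRB2 cells, 18-20hr seeding at 37C/5% CO2, then compound plus 1nM isoproterenol agonist mix for 0.5hr RT. Homogeneous time-resolved fluorescence cAMP detection after 1hr, expressed as 665/615 nm ratio.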

Assay [17] has as its target D(2) dopamine receptor (Homo sapiens) (UniProt P14416). Briefly: Dopamine D2 receptor (DRD2) small molecule antagonists, cell-based qHTS assay (AID 1963595; active = well fitted inhibition curve with a large enough effect in the signal ratio in the repeat runs, with a control signal flat; the % refers to the signal ratio). The essentials:
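DRD2-HEK293; 0.1 mM Ro20-1724; cpd 10 min RT; NKH477 200 nM + quinpirole 12 nM, 30 min RT; HTRF cAMP (cAMP-d2/anti-cAMP cryptate), 665/620 nm ratio after 1 h.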

The nature of assay [18]: p53 small molecule agonists, cell-based qHTS assay: qHTS cell viability counter screen (AID 1963581). Also: nearly all actives have a fitted effect of over 45% in size. The essentials:
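qHTS counter screen: 16 h compound exposure at 37 C of p53RE-bla HCT-116 cells (4,000 per well, seeded 5 h prior), cell viability by ATP luminescence.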

The target in assay [19] is D(2) dopamine receptor (Homo sapiens) (UniProt P14416). As to the kind of experiment: Dopamine D2 receptor (DRD2) small molecule agonists, cell-based qHTS assay (AID 1963594). Also: nearly all actives have a fitted effect of over 35% in size. The essentials:
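HEK293 cells stably expressing human DRD2, pre-treated with PDE inhibitor Ro20-1724 (0.1 mM final) and compound 10 min at room temperature, then stimulated with NKH477 (200nM […]) for 30 min. cAMP read by HTRF (665/620 nm).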

The target of assay [20] is Beta-2 adrenergic receptor (Homo sapiens) (UniProt P07550). As to the kind of experiment: Adrenergic beta2 receptor (ADRB2) small molecule agonists, cell-based qHTS assay (AID 1963593).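 Also: CHO cells stably overexpressing human ADRB2.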 The essentials:
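CHO cells stably over-expressing ADRB2 were plated overnight at 37C, then dosed with compounds plus a stimulation mix containing 100uM IBMX and 25uM Ro-20-1724 for 0.5hr at room temperature. cAMP was measured by HTRF competition, 1hr.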

The structures appear in SMILES notation. Values joined by “and” are separate entries in the source; they are usually repeats but may differ in a detail not shown here. Equal entries are not always repeated. Results filed as inconclusive are left out. Where a structure was tested more than once in an assay, its records may differ in their call. Active and inactive are the calls of the source. Unless noted, calls follow the shape of the full dose curve.

Chain of Beta-2 adrenergic receptor (Homo sapiens) (P07550 whole entry, looked up): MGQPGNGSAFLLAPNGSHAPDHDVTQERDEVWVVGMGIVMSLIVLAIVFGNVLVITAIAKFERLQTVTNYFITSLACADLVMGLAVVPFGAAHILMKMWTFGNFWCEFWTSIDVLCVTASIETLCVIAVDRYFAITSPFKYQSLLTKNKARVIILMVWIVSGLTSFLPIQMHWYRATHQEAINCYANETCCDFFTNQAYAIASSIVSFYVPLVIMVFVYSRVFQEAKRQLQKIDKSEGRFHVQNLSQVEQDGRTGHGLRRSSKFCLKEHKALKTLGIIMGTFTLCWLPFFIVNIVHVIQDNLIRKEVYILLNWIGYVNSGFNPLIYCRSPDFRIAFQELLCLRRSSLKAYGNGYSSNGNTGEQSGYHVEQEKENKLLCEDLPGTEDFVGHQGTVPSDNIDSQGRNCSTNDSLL
Chain of D(2) dopamine receptor (Homo sapiens) (P14416 whole entry, looked up): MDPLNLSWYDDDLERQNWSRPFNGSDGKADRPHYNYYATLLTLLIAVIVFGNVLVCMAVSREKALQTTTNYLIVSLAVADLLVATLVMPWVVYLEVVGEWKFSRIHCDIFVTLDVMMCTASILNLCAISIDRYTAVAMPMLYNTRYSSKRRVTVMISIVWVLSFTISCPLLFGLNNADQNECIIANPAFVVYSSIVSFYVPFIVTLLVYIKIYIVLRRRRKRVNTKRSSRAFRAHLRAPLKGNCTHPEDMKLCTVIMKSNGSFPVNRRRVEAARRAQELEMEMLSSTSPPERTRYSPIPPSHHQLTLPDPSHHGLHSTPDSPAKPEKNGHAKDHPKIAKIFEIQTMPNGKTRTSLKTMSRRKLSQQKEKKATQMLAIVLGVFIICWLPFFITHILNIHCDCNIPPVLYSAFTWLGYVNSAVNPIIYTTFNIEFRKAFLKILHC
Chain of 5-hydroxytryptamine receptor 2A (Homo sapiens) (P28223 whole entry, looked up): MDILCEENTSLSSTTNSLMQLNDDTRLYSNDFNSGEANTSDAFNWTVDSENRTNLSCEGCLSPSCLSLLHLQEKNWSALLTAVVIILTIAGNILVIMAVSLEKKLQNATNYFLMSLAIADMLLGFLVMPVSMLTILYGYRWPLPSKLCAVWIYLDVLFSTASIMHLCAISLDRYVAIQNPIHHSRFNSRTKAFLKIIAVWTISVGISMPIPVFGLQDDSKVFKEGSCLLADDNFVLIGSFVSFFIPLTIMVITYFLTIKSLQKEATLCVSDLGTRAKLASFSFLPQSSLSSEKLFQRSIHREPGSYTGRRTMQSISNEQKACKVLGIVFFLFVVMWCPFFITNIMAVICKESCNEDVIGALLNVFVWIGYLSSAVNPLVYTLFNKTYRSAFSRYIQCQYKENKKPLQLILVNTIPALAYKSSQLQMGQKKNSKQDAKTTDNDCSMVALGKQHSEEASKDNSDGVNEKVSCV
Chain of Muscarinic acetylcholine receptor M1 (Homo sapiens) (P11229 whole entry, looked up): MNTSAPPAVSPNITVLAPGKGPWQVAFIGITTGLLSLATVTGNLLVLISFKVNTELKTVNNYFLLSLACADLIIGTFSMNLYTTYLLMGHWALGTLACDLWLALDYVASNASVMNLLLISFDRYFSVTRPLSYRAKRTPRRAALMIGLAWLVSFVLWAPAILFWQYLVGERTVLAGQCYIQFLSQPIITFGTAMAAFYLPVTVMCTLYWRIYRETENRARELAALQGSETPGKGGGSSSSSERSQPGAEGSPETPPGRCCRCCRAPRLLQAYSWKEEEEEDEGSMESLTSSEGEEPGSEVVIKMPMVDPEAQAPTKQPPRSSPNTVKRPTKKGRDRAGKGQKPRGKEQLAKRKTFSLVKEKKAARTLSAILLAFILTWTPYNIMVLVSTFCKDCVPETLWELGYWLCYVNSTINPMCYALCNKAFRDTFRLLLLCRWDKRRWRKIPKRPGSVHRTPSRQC
Chain of Gonadotropin-releasing hormone receptor (Homo sapiens) (P30968 whole entry, looked up): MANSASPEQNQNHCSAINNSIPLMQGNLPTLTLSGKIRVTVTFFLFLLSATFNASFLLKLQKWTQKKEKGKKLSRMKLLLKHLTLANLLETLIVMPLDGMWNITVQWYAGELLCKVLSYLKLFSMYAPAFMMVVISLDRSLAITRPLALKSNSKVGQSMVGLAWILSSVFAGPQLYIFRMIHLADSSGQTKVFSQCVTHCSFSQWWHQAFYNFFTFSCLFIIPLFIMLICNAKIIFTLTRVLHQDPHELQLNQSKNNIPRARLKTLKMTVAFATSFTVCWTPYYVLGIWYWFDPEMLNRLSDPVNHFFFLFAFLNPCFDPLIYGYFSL
Chain of KiSS-1 receptor (Homo sapiens) (Q969F8 whole entry, looked up): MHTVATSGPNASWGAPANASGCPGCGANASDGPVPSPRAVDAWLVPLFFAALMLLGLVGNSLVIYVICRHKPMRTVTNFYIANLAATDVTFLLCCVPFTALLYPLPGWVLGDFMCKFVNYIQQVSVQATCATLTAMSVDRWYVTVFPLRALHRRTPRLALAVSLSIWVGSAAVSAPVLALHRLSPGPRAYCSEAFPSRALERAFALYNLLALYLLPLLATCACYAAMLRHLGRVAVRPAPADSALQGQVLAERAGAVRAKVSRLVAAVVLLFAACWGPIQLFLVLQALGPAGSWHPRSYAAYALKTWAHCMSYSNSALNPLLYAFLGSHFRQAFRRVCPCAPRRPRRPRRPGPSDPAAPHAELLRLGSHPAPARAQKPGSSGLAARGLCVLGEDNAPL

Turning to `C=C(C)C(=O)OCCCCCC`, the Potency result in assay [1], in assay [2], in assay [3], in assay [4], in assay [5] and in assay [6] was “inactive” throughout. Further, the Potency entry in assay [7], in assay [8], in assay [9], in [10], in [11] and in assay [12] was “inactive” each time. Further, the Potency entry in assay [13], in [14], in [15], in assay [16] and in assay [17] was “inactive” in each case.
`CCCCNC(=O)NS(=O)(=O)c1ccc(N)cc1`: the Potency entry in assay [1], in assay [2], in assay [3], in assay [4], in [5] and in assay [6] was “inactive” throughout. Besides, the Potency entry in assay [7], in [8], in [18], in assay [9], in assay [10] and in assay [11] was “inactive” throughout. In addition, the Potency entry in assay [12], in assay [13], in assay [16], in assay [19] and in assay [17] was “inactive” in each case.
With `C=C(C)CNCC`, the Potency entry in assay [1], in assay [2], in assay [3], in assay [4], in assay [5] and in assay [6] was “inactive” each time. The Potency result in assay [7], in assay [8], in [18], in assay [9], in [10] and in [11] was “inactive” each time. Also, the Potency entry in [12], in [13], in assay [15], in assay [16], in [20] and in assay [19] was “inactive” in each case. The Potency entry in assay [17] was “inactive”.
Consider `C[C@]12CCC(=O)C=C1CC[C@@H]1[C@@H]2C(=O)C[C@@]2(C)[C@H]1CC[C@]2(O)C(=O)CO`, for which the Potency entry in [1], in assay [2], in assay [3], in assay [4], in [5] and in [6] was “inactive” throughout. The Potency entry in assay [8], in assay [18], in [9], in assay [14], in [16] and in assay [20] was “inactive” throughout. For the same compound, the Potency entry in assay [19] and in assay [17] was “inactive” throughout. The Potency in assay [7] is 408 nM (active) and inactive.
As to `COc1cc(NC(=O)CC(C)=O)c(OC)cc1Cl`, the Potency entry in [1], in [2], in [3], in [4], in [5] and in assay [6] was “inactive” throughout. In addition, the Potency result in assay [7], in [8], in assay [18], in [9], in [10] and in assay [11] was “inactive” each time. In addition, the Potency entry in [12], in assay [13], in assay [16], in assay [19] and in assay [17] was “inactive” each time.
Turning to `C#C[C@]1(O)CC[C@H]2[C@@H]3CCC4=Cc5oncc5C[C@]4(C)[C@H]3CC[C@@]21C`, in assay [1], the Potency was 61.1 µM (active) and 23.7 µM (active). In addition, the Potency result in assay [2], in assay [3], in [4], in assay [5], in [6] and in [7] was “inactive” throughout. The Potency result in assay [8], in [18], in [16], in assay [19] and in assay [17] was “inactive” each time.
For `CN(C)CCOC(C)(c1ccccc1)c1ccccn1` (stereo not drawn), the Potency result in [1], in assay [2], in [3], in [4], in assay [5] and in assay [6] was “inactive” throughout. In addition, the Potency entry in assay [7], in assay [8], in assay [18], in assay [9], in [10] and in assay [11] was “inactive” each time. Besides, the Potency entry in assay [13], in assay [14], in assay [16], in assay [20], in [19] and in assay [17] was “inactive” in each case.
For the compound `CCC(Cc1c(I)cc(I)c(N)c1I)C(=O)O` (stereo not drawn), the Potency entry in [1], in [2], in assay [3], in assay [4], in [5] and in assay [6] was “inactive” each time. The Potency entry in [7], in [8], in [18], in assay [11], in [12] and in assay [13] was “inactive” each time. Also, the Potency entry in assay [14], in [15], in assay [16], in assay [20] and in [19] was “inactive” throughout. In addition, the Potency entry in assay [10] was “inactive and 3.65 µM (active)”.
